Only some compounds are listed: those with a hit (about 2.5% of all), similar ones and a draw of the others.
LASV entry inh: inhibitors of Lassa virus binding or cell entry; Lassa virus pseudotype entry inhibition, cell reporter; Potency, µM (series often up to 37.9 µM), without a hit: at the highest dose activity change, negative = inhibition, actives largely listed as inhibitors; actives 1.2% (n = 300,000); AID 540256; calls by dose curve; tested in HEK293 cells; also: nearly all actives have a fitted effect of over 50% in size
Vaccinia mCherry: vaccinia inhibition (mCherry reporter) | AID 720579 | actives 0.63% (n = 310,000) | Vaccinia virus mCherry reporter infection, fluorescence | Potency, µM (titrated, usually from 36.5 µM), without a hit: top-dose activity change, negative = inhibition, hits mostly inhibitors; calls by dose curve; tested in A549 cells; also: nearly all actives have a fitted effect of over 35% in size
VACV Venus inh: inhibitors of vaccinia virus (Venus reporter); Vaccinia virus Venus reporter expression, fluorescence; actives 0.46% (n = 330,000); Potency, µM (top dose mostly 36.5 µM), for inactives: at the top dose activity change, negative = inhibition, hits mostly inhibitors; calls by dose curve; tested in A549 cells; also: nearly all actives have a fitted effect of over 30% in size
MARV entry inh: inhibitors of Marburg virus binding or cell entry | Marburg virus pseudotyped entry inhibition, cell reporter | Potency, µM (titrated, usually from 37.8 µM), without a hit: at the highest dose activity change, negative = inhibition, actives largely listed as inhibitors | actives 1.8% (n = 300,000); calls by dose curve; tested in HEK293 cells
Numbers without * were called inactive; i = inactive; ? = inconclusive; . = no result shown; [ ] = remark or other dose. % is scaled to controls: 0 for no effect and ±100 for the full control effect; potency is read from the fitted curve at half-maximal effect.

SMILES	LASV entry inh	Vaccinia mCherry	VACV Venus inh	MARV entry inh
CC(=O)[O][Hg][c]1ccccc1	.	20µM*	?	.
Cc1cccc(CNC(=O)c2cnn(-c3nccc(-c4cccs4)n3)c2C(C)C)n1	.	-23%	-13%	.
COC(=O)c1c(OCc2ccccn2)cc(=O)n2c1CCN(C(=O)c1n[nH]c3c1CCCC3)CC2	.	-15%	-8%	.
O=C(N/N=C/c1cccs1)c1ccccn1	-3%	-14%	-8%	15%
CC1=C(C(=O)OCC2CCCO2)C(c2ccc(C)o2)C2=C(CC(c3ccc(F)cc3)CC2=O)N1 (stereo not drawn)	-25%	-30%	-18%	10µM*
COc1cc(/C=N/NC(=O)c2cccc([N+](=O)[O-])c2)cc(OC)c1O	.	-9%	-2%	.
COC(=O)CC(Oc1c(C)n(C)c2ccccc2c1=O)c1ccccc1 (stereo not drawn)	.	.	.	-5%[14.2 µM]
Cc1ccccc1-c1ccc(/C=C2/SC(N3CCOCC3)=NC2=O)o1	13µM*	-24%	-26%	?
Cc1ccc(C)c2c1NC(C(=O)O)C1CC=CC21 (stereo not drawn)	.	3%	-6%	.
CC(C)=CCC/C(C)=C/CO/N=C1\C[C@@H](O)[C@@H](O)[C@@H]2[C@@H]3C(=O)N(Cc4ccccc4)C(=O)[C@@H]3CC[C@H]12	.	.	.	3%[14.2 µM]
CC1CN(c2ccc([N+](=O)[O-])c(NCCOc3ccccc3)c2)CCN1 (stereo not drawn)	26%[46.1 µM]	?	11µM*	?
C=CC[C@H](CC(=O)N(CCO)Cc1ccccc1)C(=O)N[C@@H](COC(=O)[C@@H](CC=C)Cc1ccc(F)cc1)Cc1c[nH]c2ccccc12	.	11µM*	10µM*	.
Cc1cccc(C(=O)N2CCC(=O)N([C@H](COCc3ccc(Cl)cc3)Cc3ccccc3)CC2)c1	.	10%	-17%	.
CCCCCCCCCCCCCCCC(=O)OC[C@H](COP(=O)([O-])OCC[N+](C)(C)C)OC(C)=O	.	-10%[3.33 µM]	-2%[3.33 µM]	.
O=C(c1ccc(CSc2nc3ccncc3[nH]2)cc1)N1CCN(c2cccc(Cl)c2)CC1	26µM*	?	?	?
CCOC(=O)c1ccc(CN(Cc2ccccc2)S(=O)(=O)c2ccc(C)cc2)cc1	11µM*	-12%	-1%	.
OC(CNCc1ccc(F)cc1)(c1ccc(F)cc1)c1ccc(F)cc1	0%	.	.	?
CN(CC(=O)Nc1ccc(S(=O)(=O)N2CCCC2)cc1)Cc1c(F)cccc1Cl	?	-19%	-18%	5µM*
Cc1cccc(NC(=O)C2CCN(S(=O)(=O)c3cccc4nsnc34)CC2)n1	?	-17%	-15%	-20%
O=C(C[n+]1ccccc1Cl)c1ccc2ccccc2c1	.	i	-10%	.
COc1cccc(N2CCN(CC(=O)NC3=Nc4ccccc4N=C(C)C3c3ccccc3)CC2)c1 (stereo not drawn)	?	?	-7%	?
Cc1ccc([C@H]2C[C@H](c3cccs3)n3nc(N)nc3N2)cc1	.	.	.	5%
Cc1cc(C)c2nc(NC(=O)c3ccc(S(=O)(=O)N4CCC(C)CC4)cc3)sc2c1	21%[46.1 µM]	-3%	-6%	.
CNC(=O)[C@@H]1C[C@@H](NCc2cccc(Oc3ccccc3)c2)CN1C(C)C	.	-14%	-10%	.
Nc1nc2ncc(CNc3ccc(C(=O)NC(CCC(=O)O)C(=O)O)cc3)nc2c(=O)[nH]1 (stereo not drawn)	.	-7%	-8%	.
SMILES	LASV entry inh	Vaccinia mCherry	VACV Venus inh	MARV entry inh
COc1cccc(/C=N/NC(=O)c2[nH]c(C)c(C(=O)N/N=C/c3cccc(OC)c3O)c2C)c1O	?	-26%	-14%	8.9µM*
CCCOc1ccc(Br)cc1CSC(=N)N	?	.	.	7.3µM*
CC(=O)N(Cc1cc2c(C)cc(C)cc2[nH]c1=O)C1CCCCC1	-22%	.	?	?
Oc1ccc(/C=N/Nc2cc(N3CCOCC3)nc(N3CCOCC3)n2)cc1	-19%	-19%	-26%	6.5µM*
COCCN(C(=O)Cc1cccs1)C(C(=O)NCc1ccc(OC)cc1)c1ccc(OC)cc1 (stereo not drawn)	?	-10%	0%	0%
CCCC1(CCC)C(=O)NC(=Nc2ccccc2)NC1=O	-8%	i	0%	9%
CCOc1cc(/C=N\NC(=O)c2ccc(NC(=O)C(C)(C)C)cc2)ccc1OC(=O)c1cccc(C)c1	6.5µM*	.	.	2.6µM*
Cn1nccc1C(=O)NCC1CCC2(CCN(Cc3ccc(-c4ccc(Cl)cc4)o3)CC2)O1 (stereo not drawn)	.	-26%	-24%	.
COc1ccc([C@]23Cc4cc(OC)c(OC)cc4[C@H](O2)C2=C(CCCC2=O)O3)cc1	.	.	.	6%[14.2 µM]
Cc1cc2c(c(-c3cnccn3)c1)OC(CNC(=O)c1cc(Cl)ccc1F)C2 (stereo not drawn)	.	-14%	-14%	.
COC(=O)[C@@H]1[C@H](CCc2ccccc2)NC(=O)N(Cc2ccccc2)[C@H]1C	?	.	.	-24%[14.2 µM]
COCCCN=C1NN=C(c2cc(C)n(Cc3ccco3)c2C)CS1	?	.	.	16µM*
Nc1ccc(C(=O)OCc2nc3c(ccc4ccccc43)[nH]2)cc1	8.9µM*	-29%	-24%	?
CCN1CCC(O)(/C=C/c2ccc(C(C)C)cc2)C(C(=O)/C=C/c2ccc(C(C)C)cc2)C1 (stereo not drawn)	14µM*	11µM*	?	?
C=C1C(=O)OC2C=C(CO)C3OC3C3OC3(C)CC(OC(=O)/C(=C/C)COC(C)=O)C12 (stereo not drawn)	?	?	-18%	2.5µM*
Cc1ccc(S(=O)(=O)c2c(C)nn(C(C)(C)C)c2OC(=O)c2ccco2)cc1	11µM*	.	?	?
CC(C)NC(=O)[C@@H]1C[C@@H](Sc2ccccn2)CN1C1CCN(C)CC1	.	i	-16%	.
CCCNC(=O)c1nnsc1S(=O)(=O)c1ccc(Cl)cc1	2.8µM*	?	13µM*	?
CC[C@H](CO)NC(=O)[C@H]1C=C2c3cccc4[nH]cc(c34)C[C@H]2N(C)C1	.	.	.	-42%
O=C(CCl)Nc1ccc(-c2ccccc2)cc1	10µM*	.	.	?
CSc1nsc(SC)c1C(=O)Nc1ccc(C(C)(C)C)cc1	9%[46.1 µM]	i	-15%	11µM*
COc1ccc(NC(=O)c2cc3c(s2)CCC(C)C3)cc1S(=O)(=O)N1CCOCC1 (stereo not drawn)	23µM*	?	?	?
CN(C)CCCNC(=O)C[C@H]1C[C@H](C(=O)N2CCCCC2)[C@@]2(C)c3[nH]c4ccc(Cl)cc4c3CCN2C1=O	.	-4%	-7%	-2%
CCN1C(=NCC(C)C)N[C@H](c2ccccc2)[C@H](C(=O)OC)[C@H]1C	-14%[14.3 µM]	.	.	8%[14.2 µM]
O=C(CCN1Cc2ccccc2OC(c2ccccc2F)C1)N1CCC(N2CCCC(O)C2)CC1 (stereo not drawn)	.	-9%	-11%	.
SMILES	LASV entry inh	Vaccinia mCherry	VACV Venus inh	MARV entry inh
O=C(Cc1ccc2c(c1)OCO2)NN=Cc1ccc([N+](=O)[O-])o1	?	?	?	10µM*
CC(=O)NCCCNC(=S)NCCCN(Cc1ccc(Cl)cc1)c1ccc(Br)cn1	.	?	11µM*	.
S=C(NCCCN1CCOCC1)N1CCN(c2nc(-c3ccc(Cl)cc3)cs2)CC1	16µM*	.	.	?
Cc1ccc(C)c(NC(=S)NC(NC(=O)/C=C/c2ccccc2)C(Cl)(Cl)Cl)c1 (stereo not drawn)	7.3µM*	.	.	?
Cc1ccc(NC(=O)c2ccc(CNS(=O)(=O)c3cccc(C(F)(F)F)c3)cc2)cc1	0%	.	-7%	23%
NC(=O)CCCn1c(C(=O)c2cc(Cl)c(N)c(Cl)c2)c2ccc([N+](=O)[O-])cc2[n+]1[O-]	.	?	11µM*	.

Screening data as filed in PubChem BioAssay.
